Records with an inconclusive call do not appear. Calls of active or inactive are those of the source. Calls come from the whole dose curve; as a rule, active = well fitted curve in the direction sought with a large enough effect in the repeat runs; inconclusive = weak or mixed curves; inactive = no such curve, though single readings can be large; an effect the other way counts as inactive or inconclusive.
Experiments:
[1] = qHTS RealTime-Glo MT Cell Viability Assay in HepG2 cells - 24 hour (AID 1224867); note: nearly all actives have a fitted effect of over 50% in size
Method in brief: (§1)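 Luminescence read-out: viable HepG2 cells reduce a prosubstrate to a NanoLuc substrate, giving a signal proportional to live cell number. Reads taken at 0, 8, 16, 24, 32 and 40 h of compound exposure at 37 C.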

[2] = qHTS RealTime-Glo MT Cell Viability Assay in HEK293 cells - 32 hour (AID 1224868); note: top concentration of the series differs between compounds; nearly all actives have a fitted effect of over 50% in size
Method in brief: (§2)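 Nonlytic real-time viability readout: viable cells convert prosubstrate to NanoLuc substrate, giving luminescence proportional to live cell number. HEK293, 600 cells/well, compound added after 5 h, continuous culture at 37 C.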

[3] = A CellTox Green Cytotoxicity Assay to monitor cytotoxicity in HEK293 cells - 0 hour (AID 1224869); note: nearly all actives have a fitted effect of over 50% in size
Method in brief: (§3)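 Fluorescence from a DNA-binding dye excluded by viable cells was measured repeatedly in the same HEK293 wells (600 cells/well) during continuous compound exposure at 37 C. Each assay gives one read point: 0, 8, 16, 24, 32 or 40 h.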

[4] = qHTS RealTime-Glo MT Cell Viability Assay in HepG2 cells - 40 hour (AID 1224870); note: nearly all actives have a fitted effect of over 50% in size
Method in brief: (§4)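 HepG2 cells (600/well) mixed with RealTime-Glo MT reagent, settled 5 h at 37 C/5% CO2 before compound addition. Nonlytic NanoLuc luminescence from viable-cell prosubstrate reduction read repeatedly during 40 h treatment at 37 C.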

[5] = A CellTox Green Cytotoxicity Assay to monitor cytotoxicity in HEK293 cells - 40 hour (AID 1224871); note: nearly all actives have a fitted effect of over 45% in size
Method in brief: as §3

[6] = qHTS RealTime-Glo MT Cell Viability Assay in HEK293 cells - 16 hour (AID 1224872)
Method in brief: as §2

[7] = qHTS RealTime-Glo MT Cell Viability Assay in HepG2 cells - 8 hour (AID 1224873); note: nearly all actives have a fitted effect of over 55% in size
Method in brief: as §4

[8] = qHTS RealTime-Glo MT Cell Viability Assay in HEK293 cells - 40 hour (AID 1224874); conditions: RealTime-Glo luminescence; max response: stronger effect = lower value; note: nearly all actives have a fitted effect of over 50% in size
Method in brief: (§5)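 Luminescence, which tracks viable cell number through reduction of the prosubstrate to a NanoLuc substrate, was read over continuous 37 C culture. Cells (600/well) were premixed with reagent and rested 5 h before 23 nL of compound in DMSO was pinned.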

[9] = A CellTox Green Cytotoxicity Assay to monitor cytotoxicity in HEK293 cells - 24 hour (AID 1224875); note: series mostly up to about 77 µM; nearly all actives have a fitted effect of over 45% in size
Method in brief: as §3

[10] = A CellTox Green Cytotoxicity Assay to monitor cytotoxicity in HepG2 cells - 16 hour (AID 1224876); note: nearly all actives have a fitted effect of over 45% in size
Method in brief: (§6)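 Real-time cytotoxicity: fluorescence of a cell-impermeant cyanine dye binding DNA of dead HepG2 cells, measured repeatedly (0–40 h) during compound exposure at 37 C. Cells seeded 600/well with reagent, dosed after 5 h.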

[11] = qHTS RealTime-Glo MT Cell Viability Assay in HepG2 cells - 32 hour (AID 1224877); note: nearly all actives have a fitted effect of over 55% in size
Method in brief: as §1

[12] = A CellTox Green Cytotoxicity Assay to monitor cytotoxicity in HepG2 cells - 24 hour (AID 1224878); note: nearly all actives have a fitted effect of over 45% in size
Method in brief: as §6

[13] = A CellTox Green Cytotoxicity Assay to monitor cytotoxicity in HepG2 cells - 40 hour (AID 1224879); note: nearly all actives have a fitted effect of over 40% in size
Method in brief: as §6

[14] = A CellTox Green Cytotoxicity Assay to monitor cytotoxicity in HEK293 cells - 32 hour (AID 1224881); note: nearly all actives have a fitted effect of over 40% in size
Method in brief: as §3

[15] = A CellTox Green Cytotoxicity Assay to monitor cytotoxicity in HepG2 cells - 0 hour (AID 1224882); note: nearly all actives have a fitted effect of over 35% in size
Method in brief: as §6

[16] = A CellTox Green Cytotoxicity Assay to monitor cytotoxicity in HepG2 cells - 32 hour (AID 1224883); note: nearly all actives have a fitted effect of over 50% in size
Method in brief: as §6

[17] = A CellTox Green Cytotoxicity Assay to monitor cytotoxicity in HEK293 cells - 8 hour (AID 1224884); note: nearly all actives have a fitted effect of over 35% in size
Method in brief: as §3

[18] = qHTS RealTime-Glo MT Cell Viability Assay in HepG2 cells - 16 hour (AID 1224885); note: nearly all actives have a fitted effect of over 50% in size
Method in brief: as §1

[19] = qHTS RealTime-Glo MT Cell Viability Assay in HEK293 cells - 24 hour (AID 1224886)
Method in brief: as §2

[20] = qHTS RealTime-Glo MT Cell Viability Assay in HEK293 cells - 0 hour (AID 1224880)
Method in brief: as §5
% is set by controls: 0 for no effect and ±100 for the full control effect.

O=C(O)c1ccccc1C(=O)Nc1ccc(S(=O)(=O)Nc2nccs2)cc1
inactive: outcome [1] | Potency [2] | Potency [3] | outcome [4] | Potency [5] | Potency [6] | outcome [7] | max response [8] -1.33% | Potency [9] | Potency [10] | outcome [11] | Potency [12] | Potency [13] | Potency [14] | Potency [15] | Potency [16] | Potency [17] | outcome [18] | Potency [19]

O=S(=O)(O)CCO
inactive: outcome [1] | Potency [2] | Potency [3] | outcome [4] | Potency [5] | Potency [6] | outcome [7] | max response [8] -10.5% | Potency [9] | Potency [10] | outcome [11] | Potency [12] | Potency [13] | Potency [14] | Potency [15] | Potency [16] | Potency [17] | outcome [18] | Potency [19]

O=C1c2ccccc2-c2ccccc21
inactive: outcome [1] | Potency [2] | Potency [3] | outcome [4] | Potency [5] | Potency [6] | outcome [7] | max response [8] 1.19% | Potency [9] | Potency [10] | outcome [11] | Potency [12] | Potency [13] | outcome [20] | Potency [15] | Potency [16] | Potency [17] | outcome [18] | Potency [19]

C=COCCOCCOC=C
inactive: outcome [1] | Potency [2] | Potency [3] | outcome [4] | Potency [5] | Potency [6] | outcome [7] | max response [8] -1.05% | Potency [9] | Potency [10] | outcome [11] | Potency [12] | Potency [13] | Potency [14] | Potency [15] | Potency [16] | Potency [17] | outcome [18] | Potency [19]

C=C(C)C(=O)OCCCCCCOC(=O)C(=C)C
inactive: outcome [1] | Potency [2] | Potency [3] | outcome [4] | Potency [5] | Potency [6] | outcome [7] | max response [8] 6.48% | Potency [9] | Potency [10] | Potency [12] | Potency [13] | outcome [20] | Potency [15] | Potency [16] | outcome [18] | Potency [19]

Cc1ccc2c(c1)c1c3n2CCNC3CCC1 (centres undefined)
inactive: outcome [1] | Potency [2] | Potency [3] | outcome [4] | Potency [5] | outcome [7] | max response [8] 0.813% | Potency [9] | Potency [10] | outcome [11] | Potency [12] | Potency [13] | outcome [20] | Potency [14] | Potency [15] | Potency [16] | Potency [17] | outcome [18] | Potency [19]

Nc1cc(Cl)cc(S(=O)(=O)O)c1O
inactive: outcome [1] | Potency [2] | Potency [3] | outcome [4] | Potency [5] | Potency [6] | outcome [7] | max response [8] -4.63% | Potency [10] | outcome [11] | Potency [12] | Potency [13] | outcome [20] | Potency [15] | Potency [16] | outcome [18] | Potency [19]

CCCCCCCCCCC
inactive: outcome [1] | Potency [2] | Potency [3] | outcome [4] | Potency [5] | Potency [6] | outcome [7] | max response [8] -0.764% | Potency [9] | Potency [10] | Potency [12] | Potency [13] | outcome [20] | Potency [15] | Potency [16] | Potency [17] | outcome [18] | Potency [19]

CC1=CC[C@H](CC=O)C1(C)C
inactive: outcome [1] | Potency [2] | Potency [3] | outcome [4] | Potency [5] | Potency [6] | outcome [7] | max response [8] 1.6% | Potency [9] | Potency [10] | Potency [12] | Potency [13] | outcome [20] | Potency [14] | Potency [15] | Potency [16] | Potency [17] | outcome [18] | Potency [19]

O=S(=O)(O)c1cc(O)ccc1O
inactive: outcome [1] | Potency [2] | Potency [3] | outcome [4] | Potency [5] | Potency [6] | outcome [7] | max response [8] 9.53% | Potency [9] | outcome [20] | Potency [14] | Potency [15] | Potency [17] | outcome [18] | Potency [19]

CC(C)COC(=O)CCCCC(=O)OCC(C)C
inactive: outcome [1] | Potency [2] | Potency [3] | outcome [4] | Potency [5] | Potency [6] | outcome [7] | max response [8] -8.63% | Potency [9] | Potency [10] | Potency [12] | Potency [13] | Potency [14] | Potency [15] | Potency [16] | Potency [17] | outcome [18] | Potency [19]
